# Data: PubChem BioAssay AID489043 (National Center for Advancing Translational Sciences (NCATS), 2010)
# Inconclusive results are not listed. Calls of active or inactive are those of the source. Calls follow the shape of the dose curve; as a rule, active = well fitted activation curve with a large enough effect; inconclusive = small, poorly fitted or top-dose-only effect; inactive = flat fitted curve, though single readings scatter.
# Biological target: Relaxin receptor 2 (Homo sapiens) (UniProt Q8WXD0)
# Sequence (Q8WXD0 whole entry, looked up): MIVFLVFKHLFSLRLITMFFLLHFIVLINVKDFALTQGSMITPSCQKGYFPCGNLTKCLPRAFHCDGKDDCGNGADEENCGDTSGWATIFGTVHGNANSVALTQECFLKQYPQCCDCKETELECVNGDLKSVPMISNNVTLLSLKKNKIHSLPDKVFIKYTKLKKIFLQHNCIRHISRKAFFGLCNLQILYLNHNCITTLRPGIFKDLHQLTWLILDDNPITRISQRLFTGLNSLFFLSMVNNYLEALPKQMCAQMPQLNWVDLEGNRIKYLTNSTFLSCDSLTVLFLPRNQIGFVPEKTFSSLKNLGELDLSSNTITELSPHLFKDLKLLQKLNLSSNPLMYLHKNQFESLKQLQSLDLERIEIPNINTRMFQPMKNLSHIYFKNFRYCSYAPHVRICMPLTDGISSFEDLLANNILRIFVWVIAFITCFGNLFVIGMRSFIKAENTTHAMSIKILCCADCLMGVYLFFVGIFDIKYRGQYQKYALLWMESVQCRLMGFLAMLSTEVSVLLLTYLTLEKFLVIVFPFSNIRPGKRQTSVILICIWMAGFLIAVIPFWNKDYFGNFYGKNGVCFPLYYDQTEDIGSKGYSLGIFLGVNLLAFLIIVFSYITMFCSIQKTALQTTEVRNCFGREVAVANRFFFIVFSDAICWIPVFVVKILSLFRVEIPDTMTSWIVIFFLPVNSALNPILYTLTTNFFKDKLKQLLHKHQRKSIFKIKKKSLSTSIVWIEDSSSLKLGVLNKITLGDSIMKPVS
# Assay: qHTS Assay for Agonists of the Relaxin Receptor RXFP1: RXFP2 Hit Validation; also: nearly all actives have a fitted effect of over 65% in size;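 as to activation: 0% = buffer only basal cAMP and 100% = 29 nM porcine relaxin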
# Conditions: HEK293 RXFP2 cAMP TR-FRET, 30 min; series mostly up to 115 µM; activation: at the top concentration
# In short: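 Concentration-response EC50s (Hill equation) come from a cAMP TR-FRET assay in HEK293 RXFP2 cells, compound for 30 min at 37C with PDE4 inhibitor.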
# Potency is read from the fitted curve at half-maximal effect.
SMILES,Potency,activation
COc1ccc(CN2C(=O)c3cccnc3C2=O)cc1S(=O)(=O)NC1CCCCC1C (stereo not given),15.5 µM (active),
Cc1ccccc1NC(=O)CNc1ccccc1C(=O)NCc1ccco1,,2.32% [at 125 µM] (inactive)
CC(=O)CCCCn1c(=O)c2c(ncn2C)n(C)c1=O,,25.5% (inactive)
O=C(Nc1ccccc1C(=O)NCc1ccccc1)c1ccco1,,5.45% [at 125 µM] (inactive)
C=CCNC(=O)NC(=O)COC(=O)c1nc2nccc(C)n2n1,34.6 µM (active),
CCOC(=O)C1CCN(C(=O)c2cc3c(=O)n4ccccc4nc3s2)CC1,48.9 µM (active),
O=C(O)CCNc1ccc(NCCC(=O)O)c2c1C(=O)c1ccccc1C2=O,,1.48% (inactive)
C=C(C)C(=O)Nc1cccc(C2=NOC3(C2)C[C@@H](C(N)=O)N(C(=O)c2ccc(Cl)cc2)C3)c1 (stereo not given in full),,3.65% (inactive)
CCOC(=O)CSc1nc(=O)n2cc(C)ccc2n1,,21.2% (inactive)
CCN(CC)S(=O)(=O)c1ccc(N2CCOCC2)c(NC(=O)c2cc([N+](=O)[O-])ccc2Cl)c1,,14% (inactive)
O=C(O)c1cccc(CSc2nnc(Cc3ccccc3)o2)c1,,3.94% [at 44.7 µM] (inactive)
O=C(O)c1ccc(N2C(=O)c3cccc4c(C(=O)O)ccc(c34)C2=O)cc1,47.3 µM (active),
CN(C)CCCn1c(SCC(=O)Nc2nc(-c3cccc(Br)c3)cs2)nc2ccccc2c1=O,,-4.88% (inactive)
CC(C)(C)C(=O)Nc1ccccc1C(=O)NCc1ccco1,,4.53% [at 125 µM] (inactive)
CC(=O)C1C(c2ccccc2)c2c(noc2C)CC1(C)O (stereo not given),,-5.3% (inactive)
Cn1c(=O)c2sccc2n2c(CCCC(=O)NCCc3ccc(S(N)(=O)=O)cc3)nnc12,43.6 µM (active),
O=C(NC1CCCCCC1)c1cc2c(=O)n3ccccc3nc2s1,38.9 µM (active),
CCN(CC)S(=O)(=O)c1ccc(C)c(NC(=O)Cn2cnc3cc([N+](=O)[O-])ccc3c2=O)c1,30.9 µM (active),
COc1cccc(C(=O)CSc2nnc(-c3cc(OC)cc(OC)c3)o2)c1,10.9 µM (active),
Nc1ncnc2c1ncn2[C@@H]1O[C@H](COS(=O)(=O)O)[C@@H](O)[C@H]1O,12.3 µM (active),
Cc1cccc(-c2nnc(SCC(=O)NC3CC3)n2C)c1,,-25.5% (inactive)
COC(=O)Cn1cnc2c(C#N)c3n(c2c1=O)CCCCC3,9.77 µM (active),
CC(=O)Nc1ccc(NC(=O)CSc2ccc3nnc(-c4ccccn4)n3n2)cc1,,27% [at 44.7 µM] (inactive)
COc1cc(-c2nnc(SCC(=O)N(C)C3CCS(=O)(=O)C3)o2)cc(OC)c1OC (stereo not given),,4.39% [at 44.7 µM] (inactive)
CCOC(=O)N1CCN(S(=O)(=O)c2c(C)nc3scc(C)n3c2=O)CC1,30.9 µM (active),
CCCN(CCC)S(=O)(=O)c1cc(CN2C(=O)c3cccnc3C2=O)ccc1OC,24.5 µM (active),
CCN(CC)S(=O)(=O)c1ccc2c(c1)nc(SCc1nc3ccsc3c(=O)[nH]1)n2CC,0.275 µM (active),
O=[N+]([O-])c1cccc(CSc2nnc3ccccn23)c1,34.6 µM (active),
O=C(Nc1ccccc1C(=O)N1CCN(c2ccccc2)CC1)c1ccco1,,-2.96% [at 125 µM] (inactive)
CC(=O)Nc1c2c3c(cccc3n(C)c1=O)C(=O)c1ccccc1-2,,20.1% [at 44.7 µM] (inactive)
